Screening results: PubChem, National Center for Advancing Translational Sciences (NCATS)
A549 viability: Nrf2 qHTS screen for inhibitors: counterscreen for cytotoxicity | A549 ARE-Fluc cells, CellTiter-Fluor viability, 18-24 h | hit rate 0.16% among 390,000 | Potency, µM (top dose mostly 46 µM), hits mostly inhibitors
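Cytotoxicity counterscreen: CellTiter-Fluor fluorescence was measured in A549 ARE_Fluc cells after 18-24 h of compound exposure in a concentration series. The subsequent BugLite luminescent read reports ARE-luciferase activity.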
Mito fusion yeast: qHTS Assay for Small Molecule Inhibitors of Mitochondrial Division or Activators of Mitochondrial Fusion | S. cerevisiae fusion-defective mutant growth rescue, CellTiterGlo 48 h | Potency, µM (titrated, usually from 46.1 µM), actives largely listed as activators | hit rate 0.23% among 320,000 | AID 485298, 2010; further: nearly all actives have a fitted effect of over 45% in size
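Yeast fusion mutant, YPEG (non-fermentable carbon), compound, 48 h at 37C non-permissive; CellTiterGlo added, 10 min RT, luminescence read. Rescued growth = division inhibition.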
Nrf2 activator: qHTS of Nrf2 Activators; AREc32 ARE-luciferase reporter (MCF7-derived line), luminescence, 24 h; Potency, µM (highest dose often 46.1 µM), usual class: activators; hit rate 0.31% among 410,000; further: nearly all actives have a fitted effect of over 65% in size
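AREc32 cells carrying an ARE-driven firefly luciferase reporter were seeded at 1000 cells/well in OPTI-MEM with 5% FBS, then exposed to compound for 24 hr at 37 deg C. Luminescence was read with Steady-Glo after 30 min at RT.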
miR-21 act: qHTS Assay for Modulators of miRNAs and/orActivators of miR-21. AID 2288, 2010. 340,000 tested, under 10 active. Potency, µM (highest dose often 38.3 µM), hits mostly activators. HeLa miR-21 FLuc reporter, luciferase, 48 h;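 further: miR-21 action dims this reporter so a rising signal means less miR-21 action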
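Compounds were titrated across several concentrations (up to approximately 40 uM) and incubated 48 hours with HeLa miR-21-FLuc reporter cells (miR-21 target sequence downstream of FLuc, endogenous miR-21). Readout was firefly luciferase luminescence after lytic detection reagent.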
Nrf2 inh: Nrf2 qHTS screen for inhibitors; Potency, µM (series often up to 46 µM), hits mostly inhibitors; AID 504444, 2011; A549 ARE-Fluc reporter, luciferase luminescence, 18-24 h; hit rate 2.1% among 360,000; further: nearly all actives have a fitted effect of over 60% in size
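Nrf2 function is reported as luminescence of an ARE-controlled luciferase in A549 cells. Compounds were tested at several concentrations, and a CellTiter-Fluor read on the same wells flagged cytotoxicity.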
Of the large screens only hits and unclear results are named; the others gave an inactive call; ! = not active in a repeat. Compounds with a hit are over-represented: about 2.3% of the library has one in this group of screens. The call rests on the fitted dose curve; in most records, active means well fitted curve in the direction sought with a large enough effect; inconclusive means small, poorly fitted or top-dose-only effect, or another doubt; inactive means no such curve, though single readings can be large; an effect the other way counts as inactive or inconclusive.

Cc1cnn(-c2nc(-c3cccs3)cc(C(F)(F)F)n2)c1	none
O=C(OC(C(=O)Nc1ccc([N+](=O)[O-])cc1Br)c1ccccc1)c1ccccc1 (stereo not drawn)	Nrf2 inh 23µM
COc1ccc(Cl)cc1NC(=O)c1cc(-c2ccccc2O)n[nH]1	Mito fusion yeast 6.31µM, Nrf2 activator inconclusive
O=C(Nc1nnc(CCc2ccccc2)s1)C1CCN(C(=O)c2ccco2)CC1	Nrf2 inh inconclusive (no result: Mito fusion yeast, Nrf2 activator, miR-21 act)
N#Cc1ccc(NC(=O)C2Cc3ccccc3CN2S(=O)(=O)c2ccc(F)cc2)cc1 (stereo not drawn)	A549 viability inconclusive, Nrf2 inh 23µM (no result: Mito fusion yeast)
O=C(Nc1nc2ccccc2n1CCN1CCOCC1)c1ccc(COc2ccccc2Br)o1	Nrf2 inh 13µM
Cc1ccc(Cl)cc1N1CCN(C(=O)C(C)n2ncn3cccc3c2=O)CC1 (stereo not drawn)	A549 viability inconclusive, Nrf2 inh 18µM!
CCOCCCN(Cc1ccco1)S(=O)(=O)c1cc2c(cc1Cl)NC(=O)CO2	none (no result: Mito fusion yeast, Nrf2 inh)
Cc1onc(-c2ccccc2)c1C(=O)N/N=C/c1ccco1	none
COc1ccc(F)cc1CSc1nnnn1-c1ccc(O)cc1	none
CCc1nnc(NC(=O)c2nc(S(=O)(=O)Cc3ccc(C)cc3)ncc2Cl)s1	A549 viability inconclusive, miR-21 act inconclusive, Nrf2 inh 21µM!
Cc1csc2c(N3CCN(C(=S)Nc4ccc(C(F)(F)F)cc4)CC3)ncnc12	Nrf2 inh inconclusive
CC(=O)Nc1ccc(SCCN2CCN(CC(C)C)CCC2=O)cc1	none (no result: Mito fusion yeast, Nrf2 activator, miR-21 act)
CCOc1cc(CNCc2cc(OC)cc(OC)c2)ccc1OC	Nrf2 inh 8.2µM
COc1ccc(/C=C/C(=O)Nc2ccc(C)c(S(=O)(=O)N3CCOCC3)c2)cc1	Nrf2 inh 23µM (no result: Mito fusion yeast, miR-21 act)
COc1ccc(C2=NN(CC(=O)NCCc3ccc(OC)c(OC)c3)C(=O)CC2)cc1	none (no result: Mito fusion yeast, Nrf2 inh)
CCN(C(=O)c1nn(-c2ccc(C)cc2)c(=O)c2c1c1ccccc1n2C)c1ccc(F)cc1	none (no result: Mito fusion yeast)
Cc1cc(C(=O)NCCc2ccc(Cl)cc2)c2c(C)nn(-c3ccccc3)c2n1	Nrf2 inh inconclusive (no result: Mito fusion yeast)
c1ccc(Cc2nnc(N3CCCCC3)c3ccccc23)cc1	A549 viability inconclusive, Nrf2 inh 18µM
CCn1cc(C(=O)NCc2ccc3c(c2)OCO3)c(=O)c2cc(F)c(N3CCN(C(=O)c4ccco4)CC3)cc21	A549 viability inconclusive, Nrf2 inh 16.4µM
Clc1ccc(CCNC(c2nnc(-c3ccccc3)o2)c2ccccc2Cl)cc1 (stereo not drawn)	none (no result: Mito fusion yeast)
COc1ccc(C2Nc3ccccc3C(=O)N2CCO)cc1COc1ccc(NC(C)=O)cc1 (stereo not drawn)	none (no result: Mito fusion yeast, Nrf2 activator, miR-21 act)
CCc1cc2c(=O)c(-c3nc(C)cs3)coc2cc1O	Nrf2 activator inconclusive
Cc1ccc(NC(=S)N/N=C/c2ccc([N+](=O)[O-])s2)cc1	A549 viability 23µM, Nrf2 inh inconclusive
COc1cc(OC)c(NC(=O)c2csc(C)c2)cc1Cl	Nrf2 activator 12.6µM
CCOc1ccccc1C(=O)Nc1cc2c(cc1N1CCCCC1)n(C)c(=O)n2C	A549 viability inconclusive, miR-21 act inconclusive, Nrf2 inh 23µM (no result: Mito fusion yeast)
c1ccc(Cc2nnc(N3CCOCC3)c3ccccc23)cc1	none
Cc1nc2ccccc2n1/N=C/c1ccc([N+](=O)[O-])o1	A549 viability inconclusive, Nrf2 inh 20.6µM (no result: Mito fusion yeast, miR-21 act)
C=C(c1ccccc1)c1ccc(N(C)C)cc1	Nrf2 inh 16µM
CCc1ccc(C2NC(=O)c3[nH]nc(-c4cccc(OC)c4)c32)cc1 (stereo not drawn)	Nrf2 inh 7.3µM (no result: Mito fusion yeast)
C=C(C)[C@@H]1C2=CC(C(=O)OC)=C(C[C@@H](C(=C)C)[C@H]3O[C@H]3C3=C[C@H]1OC3=O)O2	none (no result: Mito fusion yeast, Nrf2 activator, miR-21 act)
CCOc1ccc(C2NC(=O)c3n[nH]c(C)c32)cc1 (stereo not drawn)	none
COc1ccc(C2Nc3ccccc3C(=O)N2Cc2ccccc2)cc1COc1ccc(Cl)cc1 (stereo not drawn)	none (no result: Mito fusion yeast, Nrf2 activator, miR-21 act)
CCOC(=O)/C(=C\c1ccc(Cl)cc1)c1nc2sc(C)c(C)c2c(=O)[nH]1	A549 viability inconclusive, Nrf2 activator inconclusive, Nrf2 inh 18µM
